Test results reported in publication PMC5540273 (PLoS ONE, 2017).

System: GSK3B
Conditions: concentration: 1 μM,replicates: in singlicate; n = 1
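Also: KINOMEscan kinase panel screen.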

First: CNC(=O)c1ccccc1Sc1ccc2c(/C=C/c3ccccn3)n[nH]c2c1
Second: Nc1nc(Nc2ccccc2)cc(-c2ccc3c(N)n[nH]c3c2)n1 [GSK2225749]
The “%Inh” value of the first is higher: 9% for the first, 0% for the second.

First: CCN(CC)CCCCNc1ncc2cc(-c3c(Cl)cccc3Cl)c(NC(=O)NC(C)(C)C)nc2n1
Second: CCN(CC)CCOc1ccc(Nc2ncc3cc(-c4c(Cl)cccc4Cl)c(=O)n(C)c3n2)cc1 [SB-601273]
The “%Inh” value of the first is higher: 26% for the first, 0% for the second.

Going from `Cc1cc(C(=O)Nc2ccc(Oc3ccc4nc(NC(=O)C5CC5)cn4n3)cc2)nn1-c1ccccc1` to `Cl.Oc1cc(-c2nc(-c3ccccc3)[nH]c2-c2ccncc2)ccc1Cl` [SB-386023], the “%Inh” value rises from 0% to 40%.

Compared with `CN(C)CC(O)COc1ccc(Nc2nccc(-c3cnn4nc(N5CCOCC5)ccc34)n2)cc1` (stereo not drawn) [GW767488], `CN(C)CCOc1ccc(-c2cc(-c3c[nH]nc3-c3ccccn3)ccn2)cc1` [GW835314] is lower in “%Inh” value: 61% for the first, 7% for the second.

Compared with `Cl.Cl.Nc1nc(-c2ccc3c(N)n[nH]c3c2)cc(N2CCCC(NC(=O)c3ccccc3)C2)n1` (stereo not drawn) [GSK2286775], `Cl.Cl.NC[C@H](Cc1ccc(C(F)(F)F)cc1)NC(=O)c1cc(Br)c(-c2ccnc3[nH]ccc23)s1` [GSK1487252] is higher in “%Inh” value: 15% for the first, 18% for the second.

Compared with `C[C@@H]1CCN(C(=O)CC#N)C[C@@H]1N(C)c1ncnc2[nH]ccc12`, `Cl.Cl.NC[C@H](CC1CCCCC1)NC(=O)c1cc(Br)c(-c2ccnc3[nH]ccc23)s1` [GSK1581427] is higher in “%Inh” value: 0% for the first, 13% for the second.

First: C[C@H]1Oc2cc(cnc2N)-c2c(nn(C)c2C#N)CN(C)C(=O)c2ccc(F)cc21
Second: C[C@@H](Oc1cc(-c2cnn(C3CCNCC3)c2)cnc1N)c1c(Cl)ccc(F)c1Cl
The “%Inh” value of the first is lower: 0% for the first, 36% for the second.

For `CCn1c(-c2nonc2N)nc2c(C#CC(C)(C)O)nc(OCCN)cc21.Cl.Cl` [GSK902056], the “%Inh” value was 36%.
